Source: PubChem
HT1080 IDH1KD tx: HT-1080 IDH1 knockdown cell toxicity (counter line); HT-1080 IDH1 knockdown viability, ATP luminescence, 48 h; Potency, µM (titrated, usually from 46.1 µM), without a hit: at the highest dose activity, negative = toxicity, hits mostly cytotoxic; 360,000 compounds, 2% hits;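 also: 0% = DMSO wells and -100% = cell-free medium wells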
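In this qHTS, HT-1080 cells depleted of IDH1 are exposed for 48 h at 37 °C to compound titrations. Toxicity is scored from CellTiter-Glo luminescence, with DMSO as full viability and medium alone as none.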
KB-V1 cytotox: kills drug-selected multidrug resistant KB-V1 cells; KB-V1 MDR cells viability, CellTiter-Glo, 72 h; Potency, µM (highest dose often 46.1 µM), actives largely listed as cytotoxic; 400,000 compounds, 3.4% hits; also: % is scaled to controls: 0 for no effect and ±100 for the full control effect; nearly all actives have a fitted effect of over 60% in size
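qHTS viability screen in drug-selected KB-V1 MDR cells: 72 h compound treatment at 37 degrees C, ATP luminescence end point.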
SW480 rereplic: DNA re-replication induction in SW480 cells; 340,000 compounds, 1.8% hits; SW480 DNA re-replication, Hoechst DNA content imaging, 48 h; AID 624297; Potency, µM (doses to about 46.1 µM), without a hit: at the highest dose re-replication activation, actives largely listed as activators; also: % of control where 0% means no effect; nearly all actives have a fitted effect of over 55% in size
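Hoechst fluorescence of nuclei (405 nm excitation, 500-530 nm emission) measured by plate-scanning imager after 48 hr compound exposure at 37 C; re-replication scored as increased number of nuclei with elevated intensity.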
MCF10A rereplic: inducers of DNA re-replication in MCF 10A breast cells. MCF 10A DNA re-replication, Hoechst nuclear intensity, 48 h. Potency, µM (top dose mostly 46.1 µM), without a hit: at the highest dose activity, positive = re-replication, usual class: activators. 350,000 compounds, 2.9% hits; also: % of control where 0% means no effect; nearly all actives have a fitted effect of over 50% in size
HT1080NT lethal: kills 2HG-producing HT-1080-NT fibrosarcoma cells | 360,000 compounds, 1.6% hits | AID 686970 | Potency, µM (top dose mostly 46.1 µM), inactives show top-dose activity, negative = less viability, most hits filed as cytotoxic | HT-1080-NT fibrosarcoma viability, CellTiter-Glo ATP luminescence, 48 h;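 also: NT is the 2HG producing partner of a matched IDH1 knockdown line; 0% = DMSO-treated cells and -100% = media-only wells without cells; nearly all actives have a fitted effect of over 55% in size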
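Fibrosarcoma NT cells, 750 per well in 5% FBS RPMI, were exposed to compound for 48 hours. Viability: CellTiter-Glo luminescence.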
KB-3-1 tox: kills parental KB-3-1 adenocarcinoma cells; AID 1347075; 400,000 compounds, 1.4% hits; KB-3-1 viability, CellTiter-Glo ATP luminescence, 72 h; Potency, µM (titrated, usually from 46.1 µM), actives largely listed as cytotoxic; also: % is scaled to controls: 0 for no effect and ±100 for the full control effect; nearly all actives have a fitted effect of over 60% in size
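Cytotoxicity measured as CellTiter-Glo luminescence after 72 h at 37 C. Compound titrations were pinned onto drug-naive KB-3-1 parental adenocarcinoma cells grown in DMEM with 10% FBS, and normalized data fitted to concentration-response curves.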
Starred values were filed as active, the others as inactive; i = inactive; ? = inconclusive; nt = no result shown; ! = not active in a repeat; [ ] = remark or other dose. A selection: hits, their analogues and other compounds. The true share with any hit is near 8%. Calls follow the shape of the dose curve; as a rule, active = well fitted curve in the direction sought with a large enough effect; inconclusive = small, poorly fitted or top-dose-only effect, or another doubt; inactive = no such curve, though single readings can be large; an effect the other way counts as inactive or inconclusive. Potency is read from the fitted curve at half-maximal effect.

SMILES | HT1080 IDH1KD tx | KB-V1 cytotox | SW480 rereplic | MCF10A rereplic | HT1080NT lethal | KB-3-1 tox
C[C@H]1CCC/C=C/[C@@H]2C[C@H](O)C[C@H]2[C@H](O)[C@H](S(=O)c2ccc(O)cc2)CC(=O)O1 (stereo partly specified) | 0.15µM* | ? | ? | 21% | ? | 0.0092µM*
CCn1c(N2CCN(S(=O)(=O)c3ccc(F)cc3)CC2)nc2ccccc21 | -15% | 12µM* | -10% | 5% | -14% | ?
COc1ccc(NC2=C(NCCO)C(=O)c3ccccc3C2=O)cc1 | 8.2µM* | 21µM* | 18µM* | ? | 13µM* | ?
CCC(c1nnnn1C(C)(C)C)N1CCN(c2cc(Cl)ccc2C)CC1 (stereo unspecified) | -20% | i | ? | 13µM* | -14% | i
CCc1ccc(S(=O)(=O)/N=C2/C=C(Sc3ncn[nH]3)C(=O)c3ccccc32)cc1 | 5.2µM* | i | 4.6µM* | 3.3µM* | 5.8µM* | i
COc1ccc(CN2CCNC(=O)C2CC(=O)NC2CCCCC2)c(OC)c1 (stereo unspecified) | 23% | i | -12% | -2% | 18% | i
COc1cc2c(O)c3c(c(-c4ccc5c(c4)OCO5)c2cc1OC)C(=O)OC3 | 2.5µM* | 4.6µM* | 23µM* | ? | 2.5µM* | 15µM*
COc1ccc(CNC(=O)CN(C(=O)CCC(=O)Nc2nccs2)c2ccc(C)cc2)cc1 | -17% | i | ? | 19% | -50% | i
CCN1/C(=C/c2ccc3cc(C)ccc3[n+]2CC)Sc2cc(C)ccc21 | 23µM* | i | -100% | ? | 16µM* | ?
Cc1cc2c(cc1S(=O)(=O)N1CCN(c3cccc(C(F)(F)F)c3)CC1)OCC(=O)N2 | -2% | i | ? | 23µM* | 8% | i
NC(Cc1ccc(C(F)(F)F)cc1)c1csc(Nc2cnccn2)n1 (stereo unspecified) | ? | i | nt | nt | ? | i
CCOC(=O)c1nc(NCCc2ccccc2)sc1C | 8% | i | 6% | 2.1µM* | 6% | i
O=C(Cc1ccccc1)N/N=C/c1cc(Br)cc(Cl)c1O | ? | i | ? | ? | ? | ?
CC(=O)NCC(=O)N[C@@H](CC(=O)OCc1ccccc1)C(=O)OCc1ccccc1 | 14% | i | -6% | 4% | 12% | i
CCN1C(=O)CSc2ccc(C(=O)NCc3ccco3)cc21 | -18% | i | -4% | 4% | 2%[9.24 µM] | i
O=C(CCS(=O)(=O)Cc1ccccc1F)N1CCc2ccccc2C1 | 9% | i | 3% | ? | 6% | i
CCOC(=O)[C@]12CCC=C1N(Cc1ccc3c(c1)OCO3)C(=O)[C@H](CC(=O)NCc1ccccc1)C2 | 23µM* | i | nt | nt | -13% | i
COC(=O)[C@@]1(Cc2ccc(OC)cc2)[C@@H]2C(=CC(=O)[C@H]2CC(=O)C(=O)N(C)C)CN1C(=O)c1ccccc1 | ? | ? | ? | ? | ? | 16µM*
CC(C)CN(CC(C)C)c1nnc(NC(=O)Cn2c(=O)oc3ccccc32)s1 | 5% | i | -6% | -2% | 2% | i
Cc1ccccc1N(CC(=O)NC1CCCC1)C(=O)c1oc(C(C)(C)C)cc1C | 2% | 16µM* | ? | ? | -6% | i
Cc1ccc(C(=O)Nc2ccc(N3CCN(S(C)(=O)=O)CC3)cc2)cc1 | 14% | i | -9% | -2% | 2% | i
CCN(CC)CCN(Cc1cc2cc(C)ccc2[nH]c1=O)C(=S)NCc1ccco1 | -17% | i | -1% | -6% | -29% | i
COc1cccc(N/C(SCc2cccc([N+](=O)[O-])c2)=C(/C#N)C(N)=O)c1 | 16µM* | ? | ? | ? | ? | i
O=C(Oc1cccc2cccnc12)c1ccc2c(c1)OCCO2 | ? | ? | 10µM* | 3.3µM* | 23µM* | i
CC(/C=N/NC(=O)Cn1cnc2c1c(=O)n(C)c(=O)n2C)=C\c1ccco1 | 1% | i | 1% | 0% | -4% | i
SMILES | HT1080 IDH1KD tx | KB-V1 cytotox | SW480 rereplic | MCF10A rereplic | HT1080NT lethal | KB-3-1 tox
O=C(CN1CCN(c2ccc(O)cc2)CC1)Nc1cc([N+](=O)[O-])ccc1Cl | 10% | 8.2µM* | 2% | -2% | 4% | i
O=C(Nc1ccccc1)c1ccc(Cn2cc(C(F)(F)F)ccc2=O)cc1 | -1% | 15µM* | 1% | 13% | ? | i
Cc1ccc(/C=C2\SC(=O)N(CCC(=O)N3CCN(C)CC3)C2=O)cc1 | -10% | ? | -1% | 13µM* | -13% | i
O=C(CN1C(=O)c2ccccc2C1=O)NC1CCCCC1 | 6% | i | 0% | 1% | 15% | ?
O=C(NNC(=O)C12CC3CC(CC(C3)C1)C2)c1ccccc1O | ? | i | ? | 10% | -17% | ?
Cc1ccc(S(=O)(=O)Nc2ccccc2C(=O)Nc2nc(-c3ccc(F)cc3)cs2)cc1 | ? | 2.6µM* | ? | 5.8µM* | ? | 12µM*
CC(C)c1ccccc1NC(=O)Nc1nc(C(N)Cc2ccc(C(F)(F)F)cc2)cs1 (stereo unspecified) | ? | ? | nt | nt | 5.8µM* | ?
Cc1cccc(NC(=O)CN2CCC(C(=O)c3ccc4c(c3)OCCO4)CC2)c1 | -7% | 12µM* | 2% | 26% | -5% | ?
COc1ccnc(Oc2ccc(F)cc2)c1C(=O)N/C=N/OCc1ccc(F)cc1Cl | -14% | ? | ? | 1% | 3% | i
O=C(COC(=O)COc1ccc(Br)cc1)Nc1ccc2c(c1)OCCO2 | 10% | i | 0% | 8% | 16% | i
CN(C)S(=O)(=O)c1cccc(-c2nn(-c3ccccc3)cc2/C=C(\C#N)c2nc3ccccc3[nH]2)c1 | 3% | i | ? | 3.3µM* | -1% | i
C[C@@H]1C(NC(=O)c2ccccc2)CC2CC1C2(C)C (stereo partly specified) | -13% | i | 9% | 4% | -8% | i
Oc1ccccc1-c1nc2c3ccccc3c3ccccc3c2[nH]1 | ? | i | ? | 18µM* | ? | i
COc1ccc(Nc2nc(-c3cccs3)nc3ccccc23)cc1 | ? | 18µM* | 2% | 16µM* | ? | ?
Cc1[nH]n(-c2nc(-c3ccc(Cl)cc3)cs2)c(=O)c1N=Nc1ccc(O)cc1 | -24% | 15µM* | -1% | ? | ? | ?
COc1ccc(NS(=O)(=O)c2cc(NC(=O)c3cc(F)c(F)cc3Cl)ccc2N2CCOCC2)cc1 | -25% | i | ? | -5% | -15% | i
Cc1ccccc1C(=O)N1CCc2ccccc2C1 | -4% | i | -1% | 16µM* | 2% | i
C=CCNc1sc(C(=O)c2ccc(C)cc2)c(N)c1C#N | -1% | i | 3% | ? | 2% | i
